From PubChem BioAssay
CYP2C19 activ: human CYP2C19 activators, primary screen, biochemical, luminescence; Cytochrome P450 2C19 (Homo sapiens), P33261; recombinant CYP2C19, luciferin-H EGE luminescence; stronger effect = higher value; 0 = fully inhibited enzyme, 1 = untreated enzyme; activation factor at 5 µM; 96,000 tested, under 10 active; AID 1025, 2008;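 active = activation factor of at least 2 at 5 µM in the primary screen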;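 note: 0 = wells with 2.5 mM tranylcypromine and 1 = vehicle-only wells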
Target sequence (P33261 whole entry, looked up): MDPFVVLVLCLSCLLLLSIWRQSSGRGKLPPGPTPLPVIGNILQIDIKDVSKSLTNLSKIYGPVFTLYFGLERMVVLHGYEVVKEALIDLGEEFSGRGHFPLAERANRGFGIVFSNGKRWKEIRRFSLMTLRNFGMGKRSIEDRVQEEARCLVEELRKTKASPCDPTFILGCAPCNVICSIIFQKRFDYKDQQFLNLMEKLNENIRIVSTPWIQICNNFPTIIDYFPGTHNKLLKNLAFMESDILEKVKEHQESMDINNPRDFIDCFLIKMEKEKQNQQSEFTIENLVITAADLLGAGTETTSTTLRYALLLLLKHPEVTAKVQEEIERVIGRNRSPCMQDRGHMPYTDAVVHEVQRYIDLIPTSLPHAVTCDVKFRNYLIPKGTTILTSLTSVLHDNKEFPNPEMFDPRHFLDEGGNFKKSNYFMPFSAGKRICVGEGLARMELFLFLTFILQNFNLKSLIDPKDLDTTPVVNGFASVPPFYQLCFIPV
CYP2C19 inh: blockers of cytochrome P450 2C19 activity – biochemical, luminescence, ADME assay, primary screen; P33261; CYP2C19 Supersomes, luciferin-H EGE luminescence, 30 min; inhibition, % at 5 µM; 21% of 96,000 active; AID 778, 2007;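 active = CYP2C19 inhibition above a set limit at 5 µM in the primary screen, cut at about 50% in these data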;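 note: plate controls were negative control wells for no effect and 2.5 mM tranylcypromine positive control for full effect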
Cav32 inh: Cav3.2 calcium influx blockers – cell-based, Fluo-4 calcium fluorescence, FDSS, MLSMR library, primary screen; Voltage-dependent T-type calcium channel subunit alpha-1H (Homo sapiens), O95180; Cav3.2-expressing cells; stronger effect = lower value; B-score at 10 µM; 4% of 100,000 active; AID 449739, 2010;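 active = single-dose well whose peak fluorescence ratio is a statistical outlier from its plate by either plate-standardised score or position-corrected B-score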
CYP2C9 act: human CYP2C9 activators, primary screen, biochemical, luminescence. Cytochrome P450 2C9 (Homo sapiens), P11712. recombinant CYP2C9, luciferin-H conversion; stronger effect = higher value; factor 1 = untreated enzyme, 0 = blocked. activation factor at 5 µM. 1.4% of 96,000 active;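 active = activation factor of 2 or more for CYP2C9 at a 5 µM dose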;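 note: 0 = sulfaphenazole-blocked wells and 1 = vehicle-only wells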
CYP2C9 inhib: blockers of cytochrome P450 2C9 activity – biochemical, luminescence, ADME assay, primary screen | CYP2C9 Supersomes, luciferin-H conversion | inhibition, % at 5 µM | 20% of 96,000 active;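 active = blocking of liver enzyme CYP2C9 beyond about 50% at 5 µM, limit read from the data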
The depositor's hits bear a star. A selection: hits, their analogues and other compounds. The true share with any hit is near 27%.

Nc1nc(-c2ccccc2)cc(N2CCCCC2)n1 was read as CYP2C19 activ 0.5, CYP2C19 inh 51*, Cav32 inh -1.8, CYP2C9 act 0.8 and CYP2C9 inhib 21.
Screening Nc1nnc(SCc2ccc(Cl)cc2)s1 returned Cav32 inh -1.2.
CCNC(=O)c1ccc(NS(=O)(=O)c2ccccc2)cc1 was read as CYP2C19 activ 0.7, CYP2C19 inh 30, Cav32 inh 1.8, CYP2C9 act 0.7 and CYP2C9 inhib 31.
Screening Cc1ccc(NC(=O)Cc2nc(CSc3nnc(-c4ccc5c(c4)OCO5)o3)cs2)cc1 returned CYP2C19 activ 0.4, CYP2C19 inh 61*, Cav32 inh -5.4*, CYP2C9 act 0.8 and CYP2C9 inhib 20.
`Cc1[nH]c2ccccc2c1C(=O)CN1CCCC1` gave CYP2C19 activ 0.7, CYP2C19 inh 30, Cav32 inh -0.59, CYP2C9 act 0.6 and CYP2C9 inhib 39.
Screening COc1cc(/C=N/n2cnnc2)ccc1OC(=O)c1cccnc1 returned CYP2C19 activ 0.9, CYP2C19 inh 7, Cav32 inh 0.11, CYP2C9 act 0.6 and CYP2C9 inhib 42.
`COc1ccccc1-c1cc(C(=O)N/N=C/c2cccs2)c2ccccc2n1` gave CYP2C19 activ 0.2, CYP2C19 inh 80*, CYP2C9 act 0 and CYP2C9 inhib 96*.
COc1ccccc1-c1cc(C(=O)N/N=C/C=C/c2ccccc2[N+](=O)[O-])c2ccccc2n1 was read as CYP2C19 activ 0.8, CYP2C19 inh 21, Cav32 inh -4.1*, CYP2C9 act 0.3 and CYP2C9 inhib 66*.
COc1cccc(-n2ccnc2SCC(=O)Nc2ccccc2)c1 was read as CYP2C19 activ 0.2, CYP2C19 inh 80*, Cav32 inh -0.29, CYP2C9 act 0.5 and CYP2C9 inhib 47.
`c1ccc2c(-c3nnc(SCc4cn5ccccc5n4)o3)c[nH]c2c1` gave CYP2C19 activ 0.3, CYP2C19 inh 67*, Cav32 inh -0.59, CYP2C9 act 0.4 and CYP2C9 inhib 61*.
`COc1ccc(S(=O)(=O)N(CCc2ccccc2)CC(=O)NC(C)C)cc1` gave CYP2C19 activ 0.4, CYP2C19 inh 56*, Cav32 inh 0.2, CYP2C9 act 0.4 and CYP2C9 inhib 58*.
Screening COc1ccccc1-c1nnc2n1N=C(C(C)(C)C)CS2 returned CYP2C19 activ 0.2, CYP2C19 inh 79*, Cav32 inh 0.46, CYP2C9 act 0.5 and CYP2C9 inhib 46.
`Cn1nc(C(F)(F)F)c(C(=O)Nc2ccc(F)cc2F)c1Sc1cccc(Cl)c1` gave CYP2C19 activ 0.5, CYP2C19 inh 54*, Cav32 inh -1.8, CYP2C9 act 0.6 and CYP2C9 inhib 36.
Cc1ccc(Nc2nc(N)nc(CN3CCN(C(=O)c4ccco4)CC3)n2)cc1Cl was read as CYP2C19 activ 0.2, CYP2C19 inh 78*, Cav32 inh 2.1, CYP2C9 act 0.2 and CYP2C9 inhib 85*.
`CCOC(=O)C(NC(C)=O)(Nc1ccc(F)cc1)C(F)(F)F` (stereo not drawn) gave CYP2C19 activ 0.4, CYP2C19 inh 63*, Cav32 inh 0.051, CYP2C9 act 0.9 and CYP2C9 inhib 6.
Screening CCN(Cc1ccccc1)S(=O)(=O)c1nc2nc(C)c(C)c(C)n2n1 returned CYP2C19 activ 0.7, CYP2C19 inh 34, Cav32 inh 0.062, CYP2C9 act 1.3 and CYP2C9 inhib -30.
COc1ccc(NC(=O)C(c2ccc(OC)cc2)N(C)C(=O)c2cnccn2)cc1 (stereo not drawn) was read as CYP2C19 activ 0.7, CYP2C19 inh 30, Cav32 inh 0.075, CYP2C9 act 0.7 and CYP2C9 inhib 34.
Screening O=C(c1ccco1)N1CCN(S(=O)(=O)c2ccc3c(c2)CCN3C(=O)C2CC2)CC1 returned CYP2C19 activ 0.3, CYP2C19 inh 69*, Cav32 inh 0.78, CYP2C9 act 0.7 and CYP2C9 inhib 26.
`COc1ccccc1N1CCN(CC(=O)Nc2c(C)n[nH]c2C)CC1` gave Cav32 inh 0.2.
Cc1ccc(-c2noc(CSc3nc(N)cc(N)n3)n2)cc1 was read as CYP2C19 activ 0.8, CYP2C19 inh 24, Cav32 inh -3.6, CYP2C9 act 0.6 and CYP2C9 inhib 41.
